# According to PubChem BioAssay (EPA / NIEHS):
# Results filed as inconclusive are left out. Activity calls are given as the source filed them. Rule for the calls, unless noted: active = hit-call score of the fitted dose curve at least 0.9, where 1 is the maximum; inactive = score below 0.9.
# What was measured:
# [1] = read-out: Monokine induced gamma interferon (MIG), CXCL9 (gene 4283); assay: BSK_3C_MIG: BioMAP Diversity Plus: 3C Assay for Monokine induced gamma interferon (MIG) Biomarker Activity (AID 2283021); conditions: primary human endothelial cells (HUVEC); actives raise or lower the signal;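 for AC50: MIG protein level measured by immunoassay in the treated endothelial cultures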
# How it was run: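 HUVEC primary endothelial cultures dosed with chemical; MIG quantified by ELISA at 24 h. Data fitted bidirectionally against DMSO control, with parallel SRB total-protein staining for cytotoxicity.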
# [2] = target: human Vitamin D Receptor (VDR), VDR (gene 7421) (UniProt P11473); assay: ATG_VDR_TRANS: Attagene TRANS-FACTORIAL HepG2 Assay for human Vitamin D Receptor (VDR) (AID 2283022; active = hit-call score of the fitted dose curve at least 0.9, where 1 is the maximum)
# How it was run: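 RT-PCR/capillary electrophoresis read-out of reporter mRNA induction in transiently transfected HepG2; 24 h dosing; chimeric NR-Gal4 (TRANS format); gain-of-signal fit against DMSO baseline.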
# [3] = BSK_3C_SRB: Viability Assessment in the BioMAP Diversity Plus: 3C Assay (AID 2283023); conditions: primary human endothelial cells (HUVEC);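 note: cells read 24 h after compound dosing; fitted both ways against DMSO so a hit may be signal rise or drop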
# How it was run: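 HUVEC, 24 h post-dose; 10% TCA fix, 0.1% SRB stain, A560 nm. Bidirectional curve fit vs DMSO negative control.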
# [4] = read-out: Matrix Metallopeptidase 1 (MMP1), MMP1 (gene 4312); assay: BSK_BE3C_MMP1: BioMAP Diversity Plus: BE3C Assay for Matrix Metallopeptidase 1 (MMP1) Biomarker Activity (AID 2283024); conditions: primary human bronchial epithelial cells; actives raise or lower the signal
# How it was run: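 Human primary bronchial epithelial cells (BE3C system) dosed for 24 h; MMP-1 quantified by ELISA. Bidirectional fit against DMSO; cytotoxicity tracked in parallel cultures by SRB total-protein staining.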
# [5] = read-out: Pselectin, SELP (gene 6403); assay: BSK_4H_Pselectin: BioMAP Diversity Plus: 4H Assay for Pselectin Biomarker Activity (AID 2283026); conditions: primary human endothelial cells (HUVEC); actives raise or lower the signal
# How it was run: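 Primary human umbilical vein endothelial cells were treated 24 h, and cell-surface P-selectin was then quantified by ELISA. Bidirectional fit versus DMSO; cytotoxicity checked in parallel cultures by SRB total-protein staining.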
# [6] = BSK_4H_SRB: Viability Assessment in the BioMAP Diversity Plus: 4H Assay (AID 2283027); conditions: primary human endothelial cells (HUVEC);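 note: cells exposed to compound for 24 h before staining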;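 for AC50: curves fitted both ways versus DMSO so AC50 may be loss or gain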
# How it was run: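 Human umbilical vein endothelial cells were dosed with chemical and, after 24 h, fixed with 10% TCA, stained with 0.1% sulforhodamine B, and read at 560 nm to give total protein as a cytotoxicity measure. Bidirectional fitting relative to DMSO control.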
# [7] = BSK_BE3C_SRB: Viability Assessment in the BioMAP Diversity Plus: BE3C Assay (AID 2283028); conditions: primary human bronchial epithelial cells;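 for AC50: fitted both ways so AC50 may mark signal gain or loss versus DMSO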
# How it was run: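 Primary human bronchial epithelium; chemical dosing, 24 h; 10% TCA fix, 0.1% SRB stain, A560; bidirectional fit vs DMSO baseline.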
# [8] = read-out: Thrombomodulin, THBD (gene 7056); assay: BSK_3C_Thrombomodulin: BioMAP Diversity Plus: 3C Assay for Thrombomodulin Biomarker Activity (AID 2283029); conditions: primary human endothelial cells (HUVEC); actives raise or lower the signal
# How it was run: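 Human umbilical vein endothelial cells were exposed to chemicals for 24 h; cell-surface thrombomodulin quantified by ELISA, with bidirectional fitting against DMSO baseline.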
# [9] = read-out: Urokinase-type plasminogen activator receptor (uPAR), PLAUR (gene 5329); assay: BSK_4H_uPAR: BioMAP Diversity Plus: 4H Assay for Urokinase-type plasminogen activator receptor (uPAR) Biomarker Activity (AID 2283030); conditions: primary human endothelial cells (HUVEC); actives raise or lower the signal
# How it was run: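 HUVEC, 24 h post-dose; uPAR by ELISA; bidirectional fit vs DMSO baseline.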
# [10] = BSK_3C_Vis: BioMAP Diversity Plus: 3C Assay for Morphology Visualization (AID 2283025); conditions: primary human endothelial cells (HUVEC);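 note: fitted both ways so gain or loss versus DMSO counts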;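 for AC50: light microscopy image of cell morphology used as background control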
# How it was run: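 Human umbilical vein endothelial cell morphology was inspected by light microscopy 24 h after chemical dosing; scored bidirectionally relative to DMSO.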
# human Vitamin D Receptor (VDR), VDR (gene 7421), sequence (P11473 whole entry, looked up, the tested form may be a part): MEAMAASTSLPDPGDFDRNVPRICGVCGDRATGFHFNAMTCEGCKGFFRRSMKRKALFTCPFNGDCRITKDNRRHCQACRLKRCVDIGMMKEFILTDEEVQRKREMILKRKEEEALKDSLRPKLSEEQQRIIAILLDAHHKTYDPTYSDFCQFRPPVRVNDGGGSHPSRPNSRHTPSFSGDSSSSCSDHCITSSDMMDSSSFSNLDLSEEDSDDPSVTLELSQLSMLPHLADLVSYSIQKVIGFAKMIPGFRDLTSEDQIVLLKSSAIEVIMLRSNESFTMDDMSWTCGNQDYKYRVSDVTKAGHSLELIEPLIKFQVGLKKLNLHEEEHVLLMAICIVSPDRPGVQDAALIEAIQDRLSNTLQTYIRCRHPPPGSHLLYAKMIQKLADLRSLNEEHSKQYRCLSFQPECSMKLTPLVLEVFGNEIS
compound,measurement,setting,value
c1ccc2cc3c(ccc4ccccc43)cc2c1,outcome,[1],inactive
same,outcome,[2],inactive
same,outcome,[3],inactive
same,AC50,[4],1.42 µM (active)
same,outcome,[5],inactive
same,outcome,[6],inactive
same,outcome,[7],inactive
same,outcome,[8],inactive
same,outcome,[9],inactive
c1ccc2c(c1)ccc1ccccc12,outcome,[1],inactive
same,outcome,[2],inactive
same,outcome,[3],inactive
same,outcome,[4],inactive
same,outcome,[5],inactive
same,outcome,[6],inactive
same,outcome,[7],inactive
same,outcome,[8],inactive
same,outcome,[9],inactive
OC1CCC(C2CCCCC2)CC1 (centres undefined),outcome,[1],inactive
same,outcome,[2],inactive
same,outcome,[3],inactive
same,outcome,[4],inactive
same,outcome,[10],inactive
same,outcome,[5],inactive
same,outcome,[6],inactive
same,outcome,[7],inactive
same,outcome,[8],inactive
same,outcome,[9],inactive
CCCCCCC(=O)O,outcome,[1],inactive
same,outcome,[2],inactive
same,outcome,[3],inactive
same,outcome,[4],inactive
same,outcome,[10],inactive
same,outcome,[5],inactive
same,outcome,[6],inactive
same,outcome,[7],inactive
same,outcome,[8],inactive
same,outcome,[9],inactive
CCCCCCCCCCCCN1CCCC1=O,AC50,[1],36.7 µM (active)
same,outcome,[2],inactive
same,AC50,[3],33.6 µM (active)
same,AC50,[4],31.7 µM (active)
same,AC50,[5],30 µM (active)
same,AC50,[6],33.4 µM (active)
same,AC50,[7],32.8 µM (active)
same,outcome,[8],inactive
same,AC50,[9],34.9 µM (active)
NCC(F)(F)C(F)(F)C(F)(F)C(F)(F)C(F)(F)C(F)(F)C(F)(F)F,outcome,[1],inactive
same,outcome,[2],inactive
same,outcome,[3],inactive
same,outcome,[4],inactive
same,outcome,[5],inactive
same,outcome,[6],inactive
same,outcome,[7],inactive
same,outcome,[8],inactive
same,outcome,[9],inactive
COCC(C)OCC(C)O (centres undefined),outcome,[1],inactive
same,outcome,[3],inactive
same,outcome,[4],inactive
same,AC50,[10],39 µM (active)
same,outcome,[5],inactive
same,outcome,[6],inactive
same,outcome,[7],inactive
same,outcome,[8],inactive
same,outcome,[9],inactive
CC#C[C@]1(O)CC[C@H]2[C@@H]3CCC4=CC(=O)CCC4=C3[C@@H](c3ccc(N(C)C)cc3)C[C@@]21C,AC50,[1],38.3 µM (active)
same,AC50,[3],30.5 µM (active)
same,AC50,[4],0.623 µM (active)
same,outcome,[10],inactive
same,AC50,[5],29.9 µM (active)
same,AC50,[6],29.1 µM (active)
same,outcome,[7],inactive
same,outcome,[8],inactive
same,AC50,[9],3.97 µM (active)
O=[N+]([O-])c1ccc(O)cc1,outcome,[1],inactive
same,outcome,[3],inactive
same,outcome,[4],inactive
same,outcome,[5],inactive
same,outcome,[6],inactive
same,outcome,[7],inactive
same,outcome,[8],inactive
same,outcome,[9],inactive
CN(C)C=O,outcome,[1],inactive
same,outcome,[3],inactive
same,outcome,[4],inactive
same,outcome,[10],inactive
same,outcome,[5],inactive
same,outcome,[6],inactive
same,outcome,[7],inactive
same,outcome,[8],inactive
same,outcome,[9],inactive
CCCCCCCCCCCCCC[N+](C)(C)C,AC50,[1],8.96 µM (active)
same,outcome,[2],inactive
same,AC50,[3],1.38 µM (active)
same,AC50,[4],5.8 µM (active)
same,AC50,[5],1.95 µM (active)
same,AC50,[6],5.31 µM (active)
same,AC50,[7],5.28 µM (active)
same,outcome,[9],inactive
COc1ccc([N+](=O)[O-])cc1N,outcome,[1],inactive
same,outcome,[3],inactive
same,outcome,[4],inactive
same,outcome,[10],inactive
same,outcome,[5],inactive
same,outcome,[6],inactive
same,outcome,[7],inactive
same,outcome,[8],inactive
same,outcome,[9],inactive
O=C1OC2(c3ccccc31)c1cc(Br)c(O)c(Br)c1Oc1c2cc(Br)c(O)c1Br,outcome,[2],inactive
Cc1cc(C)c(O)c(C)c1,outcome,[1],inactive
same,outcome,[3],inactive
same,outcome,[4],inactive
same,outcome,[10],inactive
same,outcome,[5],inactive
same,outcome,[6],inactive
same,outcome,[7],inactive
same,outcome,[8],inactive
same,outcome,[9],inactive
CC(C)CCCCCCOC(=O)CCCCC(=O)OCCCCCCC(C)C,outcome,[1],inactive
same,outcome,[3],inactive
same,outcome,[4],inactive
same,outcome,[5],inactive
same,outcome,[6],inactive
same,outcome,[7],inactive
same,outcome,[8],inactive
same,outcome,[9],inactive
CCCCCCCCOC(=O)CCCCCCCCC(=O)OCCCCCCCC,outcome,[1],inactive
same,outcome,[3],inactive
same,outcome,[4],inactive
same,outcome,[5],inactive
same,outcome,[6],inactive
same,outcome,[7],inactive
same,outcome,[8],inactive
same,outcome,[9],inactive
COc1cc(CCC(=O)CC(=O)CCc2ccc(O)c(OC)c2)ccc1O,outcome,[2],inactive
O=C(O)Cc1cc(I)c(Oc2cc(I)c(O)c(I)c2)c(I)c1,outcome,[1],inactive
same,outcome,[2],inactive
same,outcome,[3],inactive
same,outcome,[4],inactive
same,AC50,[5],20.2 µM (active)
same,outcome,[6],inactive
same,AC50,[7],8.8 µM (active)
same,outcome,[8],inactive
same,AC50,[9],19.9 µM (active)
